Sampled rows, rich in hits. Any-hit rate of the full collection: about 4%.
GDH-TPI counter-1 = inhibits GDH-TPI coupling enzymes, artifact for Mtb FBA screen; GDH-TPI coupled enzyme counterscreen, NADH absorbance; inhibition, % at 4.8 µM; 360,000 compounds, 1.2% hits; AID 588335; in the data active = inhibition above about 30%
UGM FP inh = blocks M. tuberculosis UGM enzyme; purified UGM, fluorescence polarization probe displacement; AID 504406; 320,000 compounds, 0.06% hits; P9WIQ1; inhibition, % at 10 µM; in the data active = inhibition above about 10%, passing the limit was not always enough
Rv3671c inh = inhibits the M. tuberculosis serine protease Rv3671c | 320,000 compounds, 0.048% hits | P9WHR9 | AID 2606 | inhibition, % at 5.96 µM; in the data active = inhibition above about 38%;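 note: extracellular domain of Rv3671c used as enzyme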
Target sequence (P9WHR9 whole entry, looked up, the tested form may be a part): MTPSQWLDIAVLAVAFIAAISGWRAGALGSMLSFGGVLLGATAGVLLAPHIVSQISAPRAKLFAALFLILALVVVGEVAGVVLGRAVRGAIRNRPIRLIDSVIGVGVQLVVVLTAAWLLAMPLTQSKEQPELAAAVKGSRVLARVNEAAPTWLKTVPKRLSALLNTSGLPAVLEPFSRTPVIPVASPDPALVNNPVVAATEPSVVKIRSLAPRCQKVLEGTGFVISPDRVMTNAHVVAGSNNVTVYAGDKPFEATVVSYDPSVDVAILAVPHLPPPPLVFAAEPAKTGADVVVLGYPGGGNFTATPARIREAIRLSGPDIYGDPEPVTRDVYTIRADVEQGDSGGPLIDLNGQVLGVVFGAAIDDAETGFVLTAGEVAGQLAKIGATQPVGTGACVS
FBA Mtb inh = Mtb fructose-bisphosphate aldolase inhibition | P9WQA3 | purified M. tuberculosis FBA, fluorescence read-out | inhibition, % at 1 µM | 360,000 compounds, 2.3% hits
RecA intein inh = blocks M. tuberculosis RecA intein splicing | inhibition, % (concentration not given with the values) | 290,000 compounds, 0.75% hits | P9WHJ3 | AID 2221 | cell-free RecA intein splicing, fluorescence; in the data active = inhibition above about 30%
Mtb bLac sens = beta-lactam sensitization of Mtb H37Rv | M. tuberculosis H37Rv growth with meropenem, percent inhibition | inhibition, % at 25 µM | 330,000 compounds, 0.27% hits | AID 434955; call rule not given here;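 note: growth measured after seven days incubation then overnight dye step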
Mtb FBA confirm = Mtb FBA inhibition, confirmed; shares compounds with FBA Mtb inh; purified M. tuberculosis FBA, fluorescence read-out; inhibition, % at 1 µM; 5,600 compounds, 78% hits; AID 651616
GDH-TPI counter-2 = counter-screen for M. tuberculosis FBA inhibitors: GDH-TPI coupled enzyme inhibition; shares compounds with FBA Mtb inh; GDH-TPI coupled enzyme counterscreen, fluorescence; inhibition, % at 1 µM; 5,600 compounds, 81% hits; in the data active = inhibition above about 10%
Large screens that a line does not name were inactive (follow-up assays come after a bar, where shown). Cut-off read from the data, not from the text of the source, unless noted: active = inhibition above about 27%; inactive = the rest.

CN(C)S(=O)(=O)c1ccc(S(=O)(=O)N2CCCC(C(=O)NC3CC3)C2)cc1 (configuration not stated)	none
O=C(Nc1ccc([N+](=O)[O-])cc1)Nc1ccc(N2CCOCC2)c2nonc12	none
CC1(C)CCC[C@]2(C)[C@H]3CC(=O)O[C@]3(C)CC[C@@H]12	FBA Mtb inh 91 | Mtb FBA confirm 197 | GDH-TPI counter-2 147
CCOC(=O)c1nc2cc3n(c(C)c-2c1C)C(C)C(CC)=C3C (configuration not stated)	FBA Mtb inh 34 | Mtb FBA confirm active | GDH-TPI counter-2 181
C[C@H](O)[C@@H]1C(=O)N2CCc3c([nH]c4ccccc34)[C@@H]2C[C@@H]1N(C)C(=O)Nc1cc(Cl)cc(Cl)c1	FBA Mtb inh 30 (no result: UGM FP inh, Rv3671c inh, RecA intein inh, Mtb bLac sens) | Mtb FBA confirm active | GDH-TPI counter-2 active
N#C/C(=C\c1cccs1)C(=O)NCc1ccccc1	none
CC(OC(=O)c1ccccc1NCCO)C(=O)Nc1ccc(S(=O)(=O)N2CCOCC2)cc1 (configuration not stated)	FBA Mtb inh 57.3 | Mtb FBA confirm 58.0 | GDH-TPI counter-2 53.7
Cc1nc2ccccn2c(=O)c1NC(=O)c1ccco1	none (no result: UGM FP inh, Rv3671c inh, RecA intein inh, Mtb bLac sens)
Nc1c(Cl)cc(Cl)cc1C(=O)OCC(=O)N1CCOCC1	FBA Mtb inh 101 | Mtb FBA confirm active | GDH-TPI counter-2 active
CCC(CO)Nc1nc2ccc(Cl)cc2c2ccccc12 (configuration not stated)	none
COc1cc(SC)ccc1C(=O)NCC1CCCO1 (configuration not stated)	none
COc1ccc(-c2cc(C(F)F)nc(-n3nc(C)cc3C)n2)cc1	FBA Mtb inh 52.3 (no result: Mtb bLac sens) | Mtb FBA confirm 62.8 | GDH-TPI counter-2 44.4
CCCn1nc2cc(C(=O)NCCCCc3ccccc3)ccc2c1OCC	FBA Mtb inh 53 (no result: Mtb bLac sens) | Mtb FBA confirm 132 | GDH-TPI counter-2 104
CCOC(=O)C1CCN(c2ncnc3c(C)csc23)CC1	none
COCCNC(=O)Cn1cc(/C=C(\C#N)C(=O)NC2CC2)c2ccccc21	none
N#Cc1ccc(Oc2ccc(C(N)=O)cc2)cc1C#N	none
O=C(Nc1cccc(C(=O)O)c1)/C(=C/c1ccc2c(c1)OCO2)NC(=O)c1cccc(Br)c1	none
Cc1c(OCC(=O)NCc2ccncc2)ccc2c3c(c(=O)oc12)CCC3	none
Cc1cc(CNC(=O)C2CCC(=O)N(Cc3ccccc3F)C2)nn1C (configuration not stated)	none
COc1cc(OC)cc(-c2c(-c3cccs3)c3cc(-c4ccc(SC)cc4)ccc3n2C)c1	none (no result: RecA intein inh)
COc1ccc(OC)c(/C=C/C(=O)Oc2ccc(C(C)=O)cc2)c1	FBA Mtb inh 33 | Mtb FBA confirm 132 | GDH-TPI counter-2 107
Cc1ccc(S(=O)(=O)CCC(=O)OCC(=O)c2cc(C)ccc2C)cc1	none
NC(=O)c1ccc(N2CCN(c3ccc(O)cc3)CC2)c([N+](=O)[O-])c1	none
CC(C)c1c(C(=O)N/N=C/c2ccncc2)nnn1-c1nonc1N	none
Cn1ccnc1SCC(=O)c1cccc(C(F)(F)F)c1	none
COc1ccc(CNC(=O)c2c(O)c3cc(OC)c(OC)cc3[nH]c2=O)cc1OC	none (no result: Rv3671c inh)
O=C(COc1ccc(-n2cnnn2)cc1)Nc1ccc(F)c(F)c1F	none (no result: RecA intein inh)
CN/C=C1\C(=O)C(C)(C)Oc2ccc3ccc(=O)oc3c21	none
O=C(C[n+]1cc(-c2ccc(Cl)cc2)n2c1CCCCC2)c1ccccc1	none
CC(C)C(=O)NCCn1ccc2ccccc21	FBA Mtb inh 30 | Mtb FBA confirm 102 | GDH-TPI counter-2 88
CN(C(=O)COC(=O)c1ccccc1NCCO)C1CCS(=O)(=O)C1 (configuration not stated)	FBA Mtb inh 103 | Mtb FBA confirm 124 | GDH-TPI counter-2 93
Cc1ccc(-c2nc(CN(C)C)cc(CN(C)C)c2O)cc1	FBA Mtb inh 80.1 (no result: RecA intein inh) | Mtb FBA confirm inactive | GDH-TPI counter-2 inactive
Cc1cc(OCC(=O)Nc2ccc(CCO)cc2)c2c(C)c(C)c(=O)oc2c1	FBA Mtb inh 33 | Mtb FBA confirm inactive | GDH-TPI counter-2 inactive
O=C(c1ccccc1)N1CCN(c2ccc(N3CCOCC3)nn2)CC1	FBA Mtb inh 31.6 | Mtb FBA confirm 28.0 | GDH-TPI counter-2 30.4
O=C(O)c1ccc(-c2ccccc2)[nH]c1=O	FBA Mtb inh 106 | Mtb FBA confirm active | GDH-TPI counter-2 active
COc1ccc2cc(C(=O)C3CCCN(C(=O)c4csnn4)C3)ccc2c1 (configuration not stated)	FBA Mtb inh 96 | Mtb FBA confirm 44 | GDH-TPI counter-2 35
COc1cc2ccc(=O)oc2c2ccoc12	FBA Mtb inh 35 | Mtb FBA confirm active | GDH-TPI counter-2 155
CCOc1ccc(/C=N/NC(=O)c2cc3ccccc3cc2OC)cc1	none
CC(C)N1CC=C2C(C#N)=C(N)C(C#N)(C#N)[C@H](c3ccoc3)[C@H]2C1	none (no result: GDH-TPI counter-1, FBA Mtb inh)
COc1cc(S(=O)(=O)NCc2ccncc2)ccc1Br	none
O=C(c1ccco1)N1CCN(C(=O)c2cccn3c(=O)c4c5c(sc4nc23)CCCC5)CC1	FBA Mtb inh 34 (no result: UGM FP inh, Rv3671c inh, RecA intein inh, Mtb bLac sens) | Mtb FBA confirm 189 | GDH-TPI counter-2 145
CNc1ccc2ncc(-c3ccc(OC)c(OC)c3)n2n1	FBA Mtb inh 44 (no result: UGM FP inh, Rv3671c inh, RecA intein inh, Mtb bLac sens) | Mtb FBA confirm inactive | GDH-TPI counter-2 inactive
COCCn1nnnc1CN1CCC(O)(c2cccc(C(F)(F)F)c2)CC1	none
COC(=O)c1cc(-c2ccc(OC)cc2F)nc2nc(SC)[nH]c(=O)c12	FBA Mtb inh 27 | Mtb FBA confirm active | GDH-TPI counter-2 active
C=CCNC(=O)c1snnc1-c1ccccc1	none
COc1ccc(Br)c(C(=O)Nc2nc3ccccc3[nH]2)c1	none
COCCNc1cc(C)nc2c(-c3ccccc3OC)c(C)nn12	none
CCOC(=O)C1CCN(C(=O)COC(=O)c2oc3ccc(OC)cc3c2C)CC1	FBA Mtb inh 40 (no result: UGM FP inh, RecA intein inh) | Mtb FBA confirm 86 | GDH-TPI counter-2 47
COc1ccc(-c2oc3ncnc(NCCCN4CCOCC4)c3c2-c2ccc(OC)cc2)cc1	FBA Mtb inh 108 | Mtb FBA confirm active | GDH-TPI counter-2 active
O=C(NC1CCS(=O)(=O)C1)c1ccc(-c2ccc(Br)cc2)o1 (configuration not stated)	FBA Mtb inh 41.7 | Mtb FBA confirm inactive | GDH-TPI counter-2 16.8
CCCC(=O)C1=C(SCC)CC(C)(C)C(C(=O)OC)C1=O (configuration not stated)	none
C=C(Cl)COc1cc(C)cc2oc(=O)cc(CC)c12	FBA Mtb inh 32 | Mtb FBA confirm 146 | GDH-TPI counter-2 118
COc1ccc(-n2c(N)c(C(=O)NCC3CCCO3)c3nc4ccccc4nc32)c(OC)c1 (configuration not stated)	FBA Mtb inh 104 | Mtb FBA confirm 73 | GDH-TPI counter-2 71
C=C(Cl)COc1ccc2c(CCC)cc(=O)oc2c1	none
COc1cc(N)c(C(=O)c2nccc3cc(OC)c(OC)cc23)cc1OC	none
COCCNC(=O)c1cn(CCOC)c(=O)c2c1c1ccccc1n2C	FBA Mtb inh 27 | Mtb FBA confirm 134 | GDH-TPI counter-2 104
